Assay results as given in the supplement of paper PMC3334620.
In all, about 33,000 sequences were measured (“E-score (-0.5 to 0.5)”: median about -0.054, highest 2% from about 0.35 on). The sample holds the highest values, similar sequences and a random draw of the others, so the mix is not that of the screen.

target: T1, Stb5 (UniProt P38699); test: PBM E-score (8-mer binding enrichment) (E-score (-0.5 to 0.5)); higher = stronger / more preferred TF binding; conditions: protein concentration: 200 nM; construct: GST-full length
T1 sequence: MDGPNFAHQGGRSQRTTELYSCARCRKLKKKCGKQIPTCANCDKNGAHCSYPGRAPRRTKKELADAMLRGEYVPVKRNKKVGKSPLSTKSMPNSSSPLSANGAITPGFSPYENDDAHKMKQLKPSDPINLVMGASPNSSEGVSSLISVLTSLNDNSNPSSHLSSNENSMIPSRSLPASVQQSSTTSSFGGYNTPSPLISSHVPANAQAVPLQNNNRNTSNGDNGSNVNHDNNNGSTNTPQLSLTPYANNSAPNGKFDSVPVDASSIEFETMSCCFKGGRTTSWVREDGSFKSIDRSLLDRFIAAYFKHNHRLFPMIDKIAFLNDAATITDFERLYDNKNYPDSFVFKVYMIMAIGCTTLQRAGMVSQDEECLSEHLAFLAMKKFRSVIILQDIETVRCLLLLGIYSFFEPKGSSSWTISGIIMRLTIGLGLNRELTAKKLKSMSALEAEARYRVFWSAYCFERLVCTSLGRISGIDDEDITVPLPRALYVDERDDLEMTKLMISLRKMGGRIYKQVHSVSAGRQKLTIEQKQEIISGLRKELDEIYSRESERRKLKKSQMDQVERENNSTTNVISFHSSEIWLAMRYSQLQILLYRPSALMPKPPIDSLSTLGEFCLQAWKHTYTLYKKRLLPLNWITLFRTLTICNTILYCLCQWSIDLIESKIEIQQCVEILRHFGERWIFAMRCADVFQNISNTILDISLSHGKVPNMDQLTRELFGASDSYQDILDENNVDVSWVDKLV
Summary of the method: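 Yeast transcription factors carrying a GST tag, as full-length proteins or DNA-binding domains, were produced by PURExpress in vitro transcription/translation. About 100-200 nM protein was applied to universal all-10-mer Agilent arrays, double-stranded by primer extension on fresh or once-stripped slides. Bound protein was detected with fluorescent anti-GST, and scans were normalised with masliner. The Universal PBM Analysis Suite gave each ungapped eight-base word, pooled with its reverse complement, an E-score, a modified Wilcoxon-Mann-Whitney statistic.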

Sequence	PBM E-score
CTGGCCAC	-0.199
AAGCCGCC	0.245
GGCGAGTA	-0.101
CGACGATC	-0.058
AAGTAGGT	0.00443
GTCCGACA	0.403
AGTCAAAA	-0.00563
CCCCCAGG	-0.281
ACTCCGTA	0.35
GCGCGGAC	0.292
ATAGCGCG	0.0127
AAAAGCCC	0.324
TGGTACCA	-0.0919
CTCGGATA	0.0597
CCCCGACC	0.355
AAGCCCCC	0.00224
AAGTGCCC	0.0216
CGGCGGGA	0.347
AGGGTTAA	-0.179
ACACCTCC	0.0978
ACCGACGG	0.42
CCCGCTAC	0.216

Sequence	PBM E-score
ATCCTATA	-0.0861
GAGCGGCC	0.293
GACGGTGC	0.392
CAGCGGAG	0.352
AGCCCGAG	0.05
CGACGGTC	0.315
CTCATCGC	-0.0444
CAGGTGTA	-0.204
CAGCAGGG	-0.0502
CCCGACGC	0.388
AAAACCCC	0.355
AGGGCCGA	0.354
TAGATTGA	0.0223
ATCCCCGA	0.374
GAGGCTGC	-0.213
CCGAAGCG	0.225
AACCGCCT	0.0427
ATCGTATC	-0.175
AGCCGCCC	0.144
CGGGTTTA	0.467
GGCCGCCA	0.141
CACCGCTG	0.405

Sequence	PBM E-score
ATAAAAGA	0.0611
AAGCTGAA	-0.152
ACCTGACA	-0.145
GGCCTAGA	-0.147
CACACCGC	0.394
CCTTGACA	-0.071
AGTCCGCG	0.339
CACAACGG	0.166
ATACGGGC	0.103
ATAACCCA	-0.157
TCGTTAGA	-0.147
AATTGAAA	-0.198
GGCCGGCC	0.15
TACGGGCA	0.143
AAGAATAA	0.0987
CCGATCGA	0.285
ACGGCGAT	0.362
CTTGTCTA	-0.11
CGCATAAA	-0.127
AGTGGCGG	0.292
GACCGGAA	0.21
GATGCAGC	0.0949

Sequence	PBM E-score
CTGCAGCC	-0.218
ACCGGGCA	0.276
CATGTTCA	-0.334
CAATTATC	0.215
ACCCTAGG	-0.165
ACACCTGT	0.0542
AATGCCAT	-0.0216
AAACTCAC	-0.172
ATGGTTCG	-0.0398
AGACCGAA	0.236
GGGCGCTA	0.0264
GGGCTTAA	0.391
CGACAGTA	0.0893
TAATACTA	-0.0352
GGTGTTAC	0.4
CACATCTG	-0.103
ACGGTGAC	0.297
AACCGACG	0.286
ACGGCGTG	0.208
ACGCGGCA	0.189
